Only some compounds are listed: those with a hit (about 10% of all), similar ones and a draw of the others.
HP1b binding inh – HP1-beta chromodomain-methylated histone interaction inhibition. AlphaScreen HP1-beta / biotin-H3K9me3 peptide binding. Potency, µM (doses to about 114 µM), for the others: at the highest dose activity change, negative = inhibition, hits mostly inhibitors. 390,000 tested, 0.56% active; further: potency means the concentration at half of the fitted maximal effect; nearly all actives have a fitted effect of over 70% in size
Target sequence (P83916 whole entry, looked up): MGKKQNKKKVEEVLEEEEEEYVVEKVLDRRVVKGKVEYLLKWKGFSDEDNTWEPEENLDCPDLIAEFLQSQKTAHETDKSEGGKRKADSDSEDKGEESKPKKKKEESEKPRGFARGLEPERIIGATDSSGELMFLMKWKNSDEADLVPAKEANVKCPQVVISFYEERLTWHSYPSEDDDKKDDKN
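HP1-beta protein (50 nM final) preincubated 30 min at room temperature with biotinylated H3(1-18)K9me3 peptide (50 nM) in PBS pH 7.4, 0.01% Tween-20, then compound added for 30 min. AlphaScreen streptavidin donor/nickel chelate acceptor beads (10 ug/mL final), 30 min dark, luminescence read.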
Six1-Eya2 inh – blocks human Six1 binding to Eya2. 360,000 tested, 0.56% active. AlphaScreen GST-Six1/His-Eya2 binding, biochemical; stronger effect = lower value. Q15475+O00167. activity change, % (no concentration beside the values). AID 651725; in the data active means activity change below about -65%; inconclusive means mostly about -30% to -63%; further: on the % scale 0 is the no-effect control and ±100 the full control effect
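Six1/Eya2 binding was read as AlphaScreen signal after compounds were pinned into GST-Six1 plus His-tagged Eya2 (5X stock 250/500 nM) in pH 8.0 Tris/NaCl/TCEP buffer, beads added, then incubated 1 h, 37 C, dark.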
JMJD2A Tudor inh – inhibitors of human JMJD2A Tudor domain | 390,000 tested, 4.4% active | AlphaScreen JMJD2A-Tudor / H3K4me3 peptide binding | Potency, µM (titrated, usually from 114 µM), inactives show at the highest dose activity change, negative = inhibition, actives largely listed as inhibitors | AID 504339; further: potency means the concentration at half of the fitted maximal effect; on the % scale 0 is the no-effect control and ±100 the full control effect; nearly all actives have a fitted effect of over 50% in size
G9a block – inhibitors of human histone lysine methyltransferase G9a. Potency, µM (highest dose often 102 µM), without a hit: at the highest dose activity, negative = inhibition, usual class: inhibitors. Q96KQ7. 350,000 tested, 8.8% active. G9a H3K9 monomethylation, AlphaScreen, 2 h; further: potency means the concentration at half of the fitted maximal effect; on the % scale 0 is the no-effect control and ±100 the full control effect; nearly all actives have a fitted effect of over 75% in size
Target sequence (Q96KQ7 913-1193 limits assumed): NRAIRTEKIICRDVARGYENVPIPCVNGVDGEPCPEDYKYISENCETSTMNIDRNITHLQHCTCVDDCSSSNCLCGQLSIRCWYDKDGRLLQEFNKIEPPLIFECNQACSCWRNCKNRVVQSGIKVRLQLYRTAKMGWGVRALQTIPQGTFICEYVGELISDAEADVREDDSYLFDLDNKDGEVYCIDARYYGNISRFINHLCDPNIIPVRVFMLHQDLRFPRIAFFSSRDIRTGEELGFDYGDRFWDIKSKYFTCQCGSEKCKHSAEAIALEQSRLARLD
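Quantitative HTS format: methyltransferase activity on a biotin-tagged H3K9 peptide is measured by AlphaScreen, using a rabbit anti-monomethyl-H3K9 antibody with streptavidin donor and anti-IgG acceptor beads. Final levels are 20 nM enzyme, 500 nM peptide, 20 uM SAM; 2 h RT.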
CtBP-E1A blk – CtBP/E1A binding inhibition; activity change, % (test concentration not listed); AID 651724; 340,000 tested, 0.49% active; AlphaScreen GST-E1A/His-CtBP binding, 1536-well; stronger effect = lower value; in the data active means activity change below about -65%; inconclusive means mostly about -30% to -63%; further: on the % scale 0 is the no-effect control and ±100 the full control effect
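Steps: dispense buffer (Tris pH 8.0, NaCl 300 mM, TCEP 1 mM, BSA, Tween 20); add 5X protein mix (GST-E1A, His-CtBP, 125 nM each); pin 23 nL compound; 2 h at 37 °C, dark; add 5X beads (50 ug/mL); 1 h; read.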
BAZ2B block – BAZ2B (human) inhibition. Q9UIF8. AlphaScreen BAZ2B-H3K14Ac peptide displacement. Potency, µM (top dose mostly 114 µM), without a hit: at the top dose activity change, negative = inhibition, actives largely listed as inhibitors. 360,000 tested, 4.4% active; further: potency means the concentration at half of the fitted maximal effect; on the % scale 0 is the no-effect control and ±100 the full control effect; nearly all actives have a fitted effect of over 60% in size
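Inhibition is scored as reduced AlphaScreen emission. The BAZ2B/b-H3(5-23)K14Ac complex (50 nM each) in PBS pH 7.4, 0.01% Tween-20 meets compound (up to 110 uM) for 30 min at RT before bead addition.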
* marks the source's active call; other numbers are inactive results; ? = inconclusive; nt = no result given; [ ] = dose if it differs, or a comment. Unless noted, the call rests on the fitted dose curve; in most records, active means well fitted inhibition curve with a large enough effect; inconclusive means small, poorly fitted or top-dose-only effect; inactive means no such curve, though single readings can be large or run the other way.

SMILES | HP1b binding inh | Six1-Eya2 inh | JMJD2A Tudor inh | G9a block | CtBP-E1A blk | BAZ2B block
Cc1ccc2sc(N(CCCN(C)C)C(=O)c3nc4ccccc4s3)nc2c1C | ? | -3.3 | -33.8% | 44.7µM* | -2.5 | -25.7%
CC1=CC(C)(C)n2c(O)c(N=N)c3c(C)c(C)cc1c32 | ? | -22.1 | ? | -9.6%[12.7 µM] | -27.6 | 35.5µM*
CCCCC1(C)OC(=O)C(=Cc2ccc(-c3ccc(Cl)c(C(=O)O)c3)o2)C(=O)O1 (centres undefined) | 28.3% | -8.1 | -7.2% | nt | 1.9 | -32.0%
COc1ccc(/C=C(/NC(=O)c2ccco2)C(=O)N2CCCCC2)cc1 | 21.8% | -1.7 | -4.2% | 5.7% | 2.2 | -3.9%
CN1CCN(CCCN2c3ccccc3Sc3ccc(S(=O)(=O)N(C)C)cc32)CC1 | 38.4% | -7.2 | -3.6% | 10µM* | -11.5 | ?
COc1cccc(Cn2c(=O)cnc3cnc(N4CCN(C)CC4)nc32)c1 | nt | nt | nt | 0.9%[0.501 µM] | nt | nt
Cc1ccc(C)c(NCC(O)c2ccccc2)c1 (centres undefined) | 3.3% | -7.0 | -15.9% | 70.8µM* | -9.9 | -33.3%
Cc1cc(C)cc(N=Cc2c(O)c3ccccc3oc2=O)c1 | 34.0% | 9.4 | -17.5% | 9.6% | -1.9 | -3.9%
Cc1ccc2c(c1)C(=O)N1[C@H]3c4ccccc4OC[C@@H]3[C@H](c3ccccc3)[C@]1(C)C(=O)N2 | 16.7% | -13.3 | -34.5% | nt | -7.6 | nt
O=C(c1cc2n(n1)C(C(F)(F)F)CC(c1ccco1)N2)N1CCc2ccccc2C1 (centres undefined) | 2.2% | -11.0 | -32.5% | ? | -6.0 | ?
CN=c1scc(-c2ccccc2F)n1/N=C(\C)c1cccnc1 | ? | -24.0 | 15.8µM* | 15.8µM* | ? | 35.5µM*
O=C1CCN(CCc2ccccc2)CCN1C(CSc1ccc(Br)cc1)c1ccccc1 (centres undefined) | 22.6% | nt | ? | nt | nt | nt
COc1ccc(OC)c(CNC(=O)c2ccc(N3Cc4ccccc4Oc4ncccc43)s2)c1 | 16.7% | nt | -3.2% | -5.1%[59 µM] | nt | 2.3%
CC(C)NC(=O)C1(C)CN(S(C)(=O)=O)CC(=O)N1CC(F)(F)F (centres undefined) | nt | -0.9 | nt | nt | 6.1 | nt
COc1ccc(C(=O)N2CCN(c3nc4c(OC)cccc4s3)CC2)cc1OC | 19.2% | nt | -8.4% | 10.1%[59 µM] | nt | -7.8%
COc1cccc(CN2CC(C(=O)NCc3cccc(Cl)c3)CCC2=O)c1 (centres undefined) | 25.9% | -2.1 | -5.6% | nt | 0.8 | 3.7%
CC(=O)NC(CCS(C)(=O)=O)C(=O)Nc1cccc(C(C)=O)c1 (centres undefined) | 23.2% | 3.1 | 3.8% | 25.1µM* | -14.1 | 7.5%
CC1=NN(c2ccccc2)C(=O)/C1=C/c1c(O)n(-c2ccc(F)cc2)[nH]c1=O | ? | ? | 28.2µM* | 11.2µM* | 0.0 | 39.8µM*
NC(=O)C1(NC2CCCCC2)CCN(Cc2ccccc2)CC1 | -9.3% | -2.6 | -0.7% | nt | -22.0 | nt
O=C(NCSc1ccccc1)c1ccccc1 | 27.6% | 2.8 | -8.5% | 2.3%[2.33 µM] | 4.7 | 0.3%
CC(=O)CSc1nnc2cc(C)c3cc(C)cc(C)c3n12 | 20.8% | nt | -28.1% | ? | nt | ?
COc1ccc(C=C2CCc3ccccc3C2=O)cc1 | nt | -0.5 | nt | nt | 4.1 | nt
N#CCN(CC#N)C(=O)C1c2ccccc2Oc2ccccc21 | 14.4% | 5.5 | 39.8µM* | nt | 1.6 | -6.5%
COc1ccc(C/C(C)=N/NC(=S)Nc2ccc(C(C)C)cc2)cc1 | 22.2% | -3.0 | 7.94µM* | 7.94µM* | 1.8 | -36.0%
CCOc1ccc(NC(=O)C2CCC(CNS(=O)(=O)c3ccc(Br)s3)CC2)cc1 (centres undefined) | 2.2% | nt | -25.3% | 4.7%[59 µM] | nt | -3.1%
SMILES | HP1b binding inh | Six1-Eya2 inh | JMJD2A Tudor inh | G9a block | CtBP-E1A blk | BAZ2B block
CCN(CC)CCn1c(NCc2cc(OC)ccc2OC)nc2ccccc21 | 4.6% | -8.0 | 50.1µM* | ? | -10.9 | -32.5%
CSc1ccccc1C(=O)NC1CCCN(c2ccc(C(F)(F)F)cn2)C1 (centres undefined) | 67.4% | -2.8 | -6.2% | 8.91µM* | 1.1 | -13.0%[57.1 µM]
CCCC(C)NCC(=O)Nc1ccccc1-c1ccccc1 (centres undefined) | ? | 8.2 | 1.12µM* | ? | 9.0 | ?
COc1ccccc1-n1c(SCC(=O)Nc2ccc(F)cc2)nc2c(c1=O)SCC2 | 18.8% | -14.2 | -19.0% | 50.1µM* | -8.4 | -29.1%
CCOc1ccc(C2/C(=C(\O)c3ccc4c(c3)OCCO4)C(=O)C(=O)N2CCN2CCOCC2)cc1OC (centres undefined) | 17.5% | -0.4 | -6.2% | 44.7µM* | 3.4 | -32.6%
Oc1ccccc1/C=N/NC1=NCCCCC1 | 44.0% | 5.1 | -13.4% | nt | 0.9 | 10.2%
Cc1cc(C)cc(N(C)S(=O)(=O)c2nnc(NC(=O)COc3ccc(Cl)cc3)s2)c1 | 9.3% | nt | -28.0% | -37.9%[59 µM] | nt | -10.4%
O=C(O)c1cc2n(n1)CCN(Cc1ccccc1Cl)C2=O | 29.6% | -0.5 | -3.8%[11.4 µM] | 50.1µM* | nt | ?
O=C(CCCN1C(=O)/C(=C/c2ccccc2Cl)SC1=S)NNC(=O)c1ccccc1Cl | 23.3% | 0.1 | -3.5% | 10.0%[59 µM] | 35.6 | -6.4%
CCN(CC)CCCN(C(=O)c1ccc(Br)cc1)c1nc(-c2ccc(OC)cc2)cs1 | ? | ? | 56.2µM* | nt | -29.1 | 50.1µM*
CC1(C)Cc2cccc(OCC(O)CNCc3ccccn3)c2O1 (centres undefined) | 35.4% | ? | 89.1µM* | ? | ? | ?
CCOc1ccccc1NC(=O)c1cccc2ccccc12 | 96.4% | -0.2 | 75.2% | 67.4% | 0.7 | 11.7%
COc1cncc(C#Cc2ccccn2)c1 | nt | 3.1 | nt | nt | -12.5 | nt
Cc1ncc(CO)c2c1Oc1nc(-c3ccccc3)nc(SCC(=O)N3CCCCC3)c1C2 | -3.6% | -10.3 | ? | 39.8µM* | -14.2 | -23.4%
CCCCn1c(SCC(=O)Nc2nnc(C)s2)nnc1-c1ccoc1C | 12.1% | 2.0 | 10.4% | 14.4%[59 µM] | -0.4 | -0.3%
CC1CCCN(CC(=O)Nc2ccc(S(=O)(=O)NC3CCCCC3)cc2)C1 (centres undefined) | 14.5% | -2.1 | -14.7% | ? | -11.3 | -2.2%
COc1ccc(C2=NNC(c3ccco3)=Nc3ccc(F)cc32)cc1 | -16.5% | -4.0 | -27.8% | 44.7µM* | -0.1 | ?
Cn1cccc1Cc1nnc(SCC(=O)NC2CCCC2)n1-c1ccc(F)cc1 | 36.9% | -2.5 | -29.6% | 70.8µM* | -3.5 | -7.1%
CC(=O)n1cc(N(C(=O)CCl)c2ccc([N+](=O)[O-])cc2)c2ccccc21 | 2.0% | 0.0 | -30.3% | 50.1µM* | 7.7 | -32.6%
OC(CNCCCCNCC(O)C(F)(F)F)C(F)(F)F (centres undefined) | 16.9% | -1.5 | ? | ? | 5.2 | -31.3%
